The whole screen tested about 65,000 compounds, of which about 2,100 (3.2%) showed an effect of 50% or more. The median lay at about -52%. The full list was thinned out, with strong results kept by preference.
test system: Plasmodium falciparum; assay: Screen against P. falciparum Asexual Blood Stage (ABS), at 5uM; type: functional, Dd2; conditions: tested at 5 uM

SMILES | INHIBITION [%]
CCN1CCN(S(=O)(=O)c2cc(C)c(Cl)cc2C)CC1 | 19.7
COc1ccc(CNC(C)c2cccc(Br)c2)c(OC)c1OC (stereo not drawn) | 67.1
O=C(CN1CCN(C(=O)c2cccc(-c3ccoc3)c2)CC1)C1CC1 | -3.7
CCN1C[C@H]2[C@@H](C1)N(S(=O)(=O)c1ccccc1)CC[C@H]2OC | 62.8
CCOCC(=O)N1CCC(C2CCN(Cc3ccc(Cl)cc3)C2)CC1 (stereo not drawn) | 0.245
OCC1(Cc2ccccc2F)CCCN(c2ccc3ccccc3n2)C1 (stereo not drawn) | -37.1
Cc1nc(NC2(CN3CCCCC3)CCCCC2)c2cnn(C)c2n1 | 56
Cc1nc(C2(O)CCCNCC2)sc1CCOc1ccc(Cl)cc1 (stereo not drawn) | 61
O=C1CNc2ncnc(N3CCN(c4ccccc4F)CC3)c2N1 | -21.3
Cc1nn(C)c(C)c1-c1ccnc(N(C)Cc2nc(C(C)C)no2)n1 | 66.3
Cn1ccnc1CN1CCN(CCOc2cccc(C#N)c2)CC1 | -53.6
COc1ccc(-c2ccccc2CN)c(OC)c1 | 60.2
COc1cccc(CC2CCCN2CCCO)c1 (stereo not drawn) | -8.85
Cc1nc(CN2CCCCC2CCc2ccc(O)cc2)no1 (stereo not drawn) | -168
Cc1ccc(CN2Cc3nnn(C)c3C(COCc3ccccc3)C2)s1 (stereo not drawn) | -43.4
COc1ccc(C(O)CN2CC(n3cc(C)cn3)C2)cc1 (stereo not drawn) | 22
CC(NCCn1cccn1)c1cc(F)ccc1F (stereo not drawn) | 0.681

SMILES | INHIBITION [%]
O=C(CC1CC1)N[C@@H]1CN(C(=O)c2ccoc2)C[C@@H]2CCCO[C@@H]21 | -102
Cc1ccc(S(=O)(=O)N2CC[C@H]3CO[C@H](CN(C)C)[C@H]3C2)cc1 | 12.4
Cc1csc(CCCNc2ccc(S(N)(=O)=O)cc2C#N)n1 | -9.07
CC(C)N(CC1CCCN(Cc2ccon2)C1)C(=O)OC(C)(C)C (stereo not drawn) | -5.65
CC(C)OCc1ccc(CNc2cncc(-n3cccn3)n2)cc1 | -83.1
Cc1cccc(CNc2cc(C3CCCNC3)ccn2)n1 (stereo not drawn) | -46.7
N#CCCNC(=O)CN1CC(n2cccn2)C1 | -21.3
CC(C)Oc1ccc(CNC(=O)CC(F)(F)F)cc1F | -29.4
N#CCCN(C(=O)CN1CCCC1c1ccsc1)c1ccccc1F (stereo not drawn) | 69.7
COCCn1cnc2ccc(NC(=O)C3CC3)cc2c1=O | -76
c1nc(N2CCCC2)cnc1C1CCNCC1 | -135
Cc1cnn(CCNCC(O)COc2ccc(Cl)cc2Cl)c1 (stereo not drawn) | 20.2
N#Cc1ccc(N2CCCC3(CCN(c4cccnc4)CC3)C2)cc1 | -71.3
c1cnc(N2CC[C@@H](N3CCOCC3)[C@@H]2Cc2ccncc2)nc1 | -78
Cc1ccc(C(CNCc2ncc[nH]2)N2CCOCC2)s1 (stereo not drawn) | 34.5
Cc1nc(C(C)C)sc1C(=O)NCCn1nc2ccccn2c1=O | 59.1
